Records with an inconclusive call do not appear. Some compounds were tested as several samples or in several runs, with calls that do not always agree. Active and inactive are the calls of the source. How the source made its calls: active means hit-call score of the fitted dose curve at least 0.9, where 1 is the maximum; inconclusive means response in the unintended direction; inactive means score below 0.9.
Assay: Tanguay_ZF_120hpf_BRAI_legacy: (Legacy) Oregon State University Tanguay Lab 120 Hour Post-fertilization zebrafish Assay for Brain Malformation (AID 2283641)
Procedure: Tanguay_ZF_120hpf_legacy is a whole embryo, multiplexed endpoint assay using zebrafish larvae exposed for 120 hours post fertilization on a 96-well plate.Tanguay_ZF_120hpf_BRAI_legacy is one of one assay component(s) measured or calculated from the Tanguay_ZF_120hpf_legacy assay. It is designed to make measurements of zebrafish development as detected with brightfield microscopy of developing zebrafish embryos.Data from the assay component Tanguay_ZF_120hpf_BRAI_legacy was analyzed into 1 assay endpoints. This assay endpoint, Tanguay_ZF_120hpf_BRAI_legacy, was analyzed in the positive analysis fitting direction relative to DMSO as the negative control and baseline of activity. Using a type of morphology reporter, gain-of-signal activity can be used to understand changes in developmentals as they relate to the whole embryo. To generalize the intended target to other relatable targets, this assay endpoint is annotated to the zebrafish development intended target family, where the subfamily is brain morphogenesis.
Zebrafish husbandry: Tropical 5D wild-type adult zebrafish were housed in at an approximate density of 1000 per 100 gallon tank at the Sinnhuber Aquatic Research Laboratory, Oregon State University, Corvallis, OR. Each tank was kept at standard laboratory conditions of 28C on a 14-h light/10-h dark photoperiod in fish water consisting of reverse osmosis water supplemented with a commercially available salt (Instant Ocean). Spawning funnels were placed into the tanks the night prior, and embryos were collected and staged. […] Ten microliters of each row of dilution plate 2 was added to 2 exposure plates. The final DMSO concentration used was 0.64% (vol/vol). Thirty-two embryos were also exposed to 5uM trimethyltin chloride (positive control). Plates were sealed to prevent evaporation and foil covered to reduce light exposure and kept in a 28C incubator. Embryos were statically exposed until 120 hpf. At 24 hpf, embryos were assessed for photomotor response using a custom photomotor response analysis tool (PRAT) and for developmental toxicity endpoints (MO24: mortality at 24 hpf, DP: developmental progression, SM: spontaneous movement, and NC: notochord distortion). At 120 hpf, locomotor activity was measured using Viewpoint Zebralab and assessed for 18 endpoints. Zebrafish acquisition and analysis program (ZAAP), a custom program designed to inventory, acquire, and manage zebrafish data, was used to collect developmental endpoints as either present or absent (i.e., binary responses were recorded). If mortality occurred for an embryo (at either 24 or 120 hpf), the non-mortality endpoints were not measured.
For `CCOP(=S)(OCC)SCSP(=S)(OCC)OCC`, the outcome was “inactive”.
With `C=CC(=O)OCCCCCC(C)C` the outcome was “inactive”.
In the case of `COc1cc(-c2ccc(N)c(OC)c2)ccc1N`, the outcome is reported as “inactive” and the AC50 is reported as 77.2 µM (active).
In the case of `O=C1C2(Cl)C3(Cl)C4(Cl)C(Cl)(Cl)C5(Cl)C3(Cl)C1(Cl)C5(Cl)C24Cl` (stereo not given), the outcome is reported as “inactive”.
With `O=[N+]([O-])c1ccc(O)c([N+](=O)[O-])c1` the outcome was “inactive”.
With `O=C(O)C(Cl)(Cl)Cl` the outcome was “inactive”.
In the case of `O=C(Nc1ccc2[nH]ccc2c1)c1cc2cc(F)ccc2n1Cc1cccc(F)c1`, the outcome is reported as “inactive”.
With `O=c1[nH]c(=O)[nH]c(=O)[nH]1` the outcome was “inactive”.
With `ClC1(Cl)C2(Cl)C3(Cl)C4(Cl)C(Cl)(Cl)C5(Cl)C3(Cl)C1(Cl)C5(Cl)C24Cl` (stereo not given) the outcome was “inactive”.
In the case of `O=C(O)C(F)(F)C(F)(F)C(F)(F)C(F)(F)C(F)(F)C(F)(F)C(F)(F)C(F)(F)C(F)(F)C(F)(F)F`, the outcome is reported as “inactive”.
With `CCC(C)(C)c1ccc(O)c(C(C)(C)CC)c1` the outcome was “inactive”.
With `CN(C)N=O` the outcome was “inactive”.
For `C[C@@H]1C[C@@H]([C@H](O)CC2CC(=O)NC(=O)C2)C(=O)[C@@H](C)C1`, the outcome was “inactive”.
For `CC12CC1(C)C(=O)N(c1cc(Cl)cc(Cl)c1)C2=O` (stereo not given), the outcome was “inactive”.
In the case of `CCOP(=S)(OCC)Oc1nc(Cl)c(Cl)cc1Cl`, the outcome is reported as “inactive”.
In the case of `CCCCCCCCc1ccc(O)cc1`, the outcome is reported as “inactive”.
For `Cc1ccccc1N`, the outcome was “inactive”.
In the case of `ClCC(Cl)CCl`, the outcome is reported as “inactive”.
In the case of `CCN1CCC2(CC1)COc1cc3c(cc12)N(C(=O)c1ccc(-c2ccc(-c4nnc(C)o4)cc2C)cc1)CC3`, the outcome is reported as “inactive”.
With `C=C(C)C(=O)[O][Sn]([CH2]CCC)([CH2]CCC)[CH2]CCC` the outcome was “inactive”.
For `O=C(O)C(F)(F)C(F)(F)C(F)(F)C(F)(F)C(F)(F)C(F)(F)F`, the outcome was “inactive”.
In the case of `CC(C)(C)c1cc(O)ccc1O`, the outcome is reported as “inactive”.
In the case of `Oc1cccc2cccnc12`, the outcome is reported as “inactive”.
In the case of `CCC(=O)C(CC(C)N(C)C)(c1ccccc1)c1ccccc1` (stereo not given), the outcome is reported as “inactive”.
For `C[C@]12CCC(=O)C[C@@H]1CC[C@@H]1[C@@H]2CC[C@]2(C)[C@@H](O)CC[C@@H]12`, the outcome was “inactive”.
With `Cn1sc(Cl)cc1=O` the outcome was “inactive”.
In the case of `CC(C)(c1ccccc1)c1ccc(O)c(C(C)(C)c2ccccc2)c1`, the outcome is reported as “inactive”.
In the case of `CC(=O)[O][Hg][c]1ccccc1`, the outcome is reported as “inactive”.
For `NC(=O)O`, the outcome was “inactive”.

Source: PubChem BioAssay (EPA / NIEHS)
